For eight compounds, growth results are on record in PubChem BioAssay (NCI).

Among the test systems are EKVX NSCLC; SN12C renal; UO-31 renal; ACHN renal; CAKI-1 renal; A498 renal; CCRF-CEM leukemia; MOLT-4 leukemia; SR leukemia; RPMI-8226 leukemia; OVCAR-8 ovarian; OVCAR-5 ovarian; OVCAR-4 ovarian; SK-OV-3 ovarian; IGROV1 ovarian; OVCAR-3 ovarian; HS 578T breast; T-47D breast; NCI/ADR-RES ovarian.
Holding throughout (assay): NCI-60 one-dose screen, 48 h (100 = growth as untreated, 0 = no growth, -100 = all killed)
Common to all, as to conditions: 10 µM unless noted

The structures appear in SMILES notation. This is part of a sample that, as a whole, favours compounds with a hit. Of some 83,000 tested, about 20% had one in any assay.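 Note: values are percent growth. 100 is the growth of untreated cells, values between 100 and 0 indicate rising inhibition; between -100 and 0 indicates cell death.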 Unmarked numbers belong to inactive results. Active and inactive are the calls of the source. The calls were made as follows: active = growth percent below 10; inactive = the rest.

In the case of `COc1ccc(-c2csc(N/N=C/c3c(-c4ccc(S(C)(=O)=O)cc4)nc4ccccn34)n2)cc1`, the growth was 106% in the test on EKVX NSCLC; 105% in the test on SN12C renal; 87% in the test on UO-31 renal; 102% in the test with ACHN renal; 93.4% in the test on CAKI-1 renal; 85.9% in the test with A498 renal. For the same compound, the growth in the test on CCRF-CEM leukemia was 94.2%; in the test with MOLT-4 leukemia, 92.4%; in the test on SR leukemia, 94.5%; in the test on RPMI-8226 leukemia, 91.4%; in the test on OVCAR-8 ovarian, 103%; with OVCAR-5 ovarian, 108%. In addition, the growth in the test with OVCAR-4 ovarian is 105%; in the test with SK-OV-3 ovarian it was 136%; in the test on IGROV1 ovarian it was 115%; in the test with OVCAR-3 ovarian, 124%; with HS 578T breast it was 118%; in the test on T-47D breast, 87.8%.
For `Cc1cccc2sc(/N=C(\N)C(Br)Br)nc12`, the growth with EKVX NSCLC was 19.9%; in the test on SN12C renal it was 18.2%; in the test with UO-31 renal it was 30.6%; in the test with ACHN renal, -13.5% (active); in the test on CAKI-1 renal, 3.85% (active); in the test on A498 renal, 38.7%. For the same compound, the growth with CCRF-CEM leukemia was 1.81% (active); in the test with MOLT-4 leukemia, 2.63% (active); in the test on SR leukemia, -23.6% (active); in the test on RPMI-8226 leukemia, 2.19% (active); in the test with OVCAR-8 ovarian, 32.7%; in the test on OVCAR-5 ovarian, 41.2%. Also, the growth with OVCAR-4 ovarian is 64.7%; with SK-OV-3 ovarian, 87.5%; in the test with IGROV1 ovarian it was -65.7% (active); with OVCAR-3 ovarian it was 29.2%; with HS 578T breast, 37.2%; in the test on NCI/ADR-RES ovarian, 17.6%. The growth with T-47D breast was 41.4%.
In the case of `OC1CCN(CCCOc2c3ccc(Cl)cc3nc3c2oc2ccc(Cl)cc23)CC1`, the growth in the test with EKVX NSCLC was 34.7%; with SN12C renal, 23.2%; in the test with UO-31 renal it was 7.4% (active); in the test on ACHN renal it was -98.4% (active); in the test with CAKI-1 renal it was 3.71% (active); in the test with A498 renal, -7.6% (active). For the same compound, the growth was -28.8% (active) in the test with CCRF-CEM leukemia; 0.17% (active) with MOLT-4 leukemia; -39.3% (active) in the test with SR leukemia; -8.79% (active) with RPMI-8226 leukemia; 27.7% in the test with OVCAR-8 ovarian; -28.1% (active) in the test on OVCAR-5 ovarian. Moreover, the growth in the test with OVCAR-4 ovarian was 55%; with IGROV1 ovarian it was 9.03% (active); in the test with OVCAR-3 ovarian, 46.5%; in the test with HS 578T breast, 20.5%; in the test on NCI/ADR-RES ovarian, 32.4%; in the test on T-47D breast it was 52.3%.
On to `Clc1ccc2oc3c(OCCCn4ccnc4)c4ccccc4nc3c2c1`, for which the growth in the test on EKVX NSCLC is 71.9%; in the test on SN12C renal, 56.3%; in the test with UO-31 renal, 43.9%; in the test with ACHN renal it was 34.8%; in the test with CAKI-1 renal, 38.5%; in the test with A498 renal, 8.47% (active). Moreover, the growth in the test on CCRF-CEM leukemia is 59.6%; in the test on MOLT-4 leukemia, 24.7%; in the test with SR leukemia, 32.5%; with RPMI-8226 leukemia, 67%; in the test with OVCAR-8 ovarian, 44.3%; in the test on OVCAR-5 ovarian it was 73.5%. Also, the growth is 74.5% with OVCAR-4 ovarian; 112% in the test with SK-OV-3 ovarian; 55% in the test on IGROV1 ovarian; 101% in the test on OVCAR-3 ovarian; 87.8% in the test with HS 578T breast; 56.4% in the test with NCI/ADR-RES ovarian. In the test on T-47D breast, the growth was 74.6%.
For the compound `c1ccc2c(NCCCn3ccnc3)c3oc4ccccc4c3nc2c1`, the growth is 3.11% (active) with EKVX NSCLC; -10.8% (active) in the test on SN12C renal; 0.573% (active) in the test with UO-31 renal; -7.51% (active) in the test on ACHN renal; -8.49% (active) in the test with CAKI-1 renal; -18.2% (active) in the test on A498 renal. For the same compound, the growth with CCRF-CEM leukemia is 15%; in the test on MOLT-4 leukemia, -3.87% (active); in the test with SR leukemia it was -2.89% (active); in the test with RPMI-8226 leukemia, -25.4% (active); in the test with OVCAR-8 ovarian, -16.9% (active); with OVCAR-5 ovarian, 1.5% (active). In addition, the growth in the test with OVCAR-4 ovarian was -10.6% (active); in the test with SK-OV-3 ovarian it was 16.5%; in the test with IGROV1 ovarian, -6.93% (active); with OVCAR-3 ovarian, 5.25% (active); with HS 578T breast it was 19.7%; with NCI/ADR-RES ovarian it was 2.5% (active). In the test with T-47D breast, the growth was 17%.
For the compound `Cc1ccc(C(=O)Nc2cccc(C(F)(F)F)c2)cc1Nc1nc(-c2cnccn2)nc2c1cnn2C`, the growth was 77.3% in the test on EKVX NSCLC; 64.7% in the test on SN12C renal; 37.8% in the test on UO-31 renal; 53% in the test with ACHN renal; 48.9% in the test with CAKI-1 renal; 53.9% in the test on A498 renal. Further, the growth in the test on CCRF-CEM leukemia was 78.2%; with MOLT-4 leukemia, 43.1%; with SR leukemia, 39.5%; in the test with RPMI-8226 leukemia, 61.8%; in the test with OVCAR-8 ovarian, 77.3%; in the test with OVCAR-5 ovarian, 39.2%. In addition, the growth in the test on OVCAR-4 ovarian was 83.7%; in the test on SK-OV-3 ovarian it was 97.9%; in the test on IGROV1 ovarian it was 52.7%; with OVCAR-3 ovarian it was 97.9%; in the test on HS 578T breast it was 51.2%; with NCI/ADR-RES ovarian, 75.6%. Besides, in the test with T-47D breast, the growth is 74.5%.
As to `N#Cc1c(-c2ccc(F)cc2)nc2c(C#N)c(Nc3ccccc3)nn2c1N`, the growth in the test with EKVX NSCLC was 92.8%; with SN12C renal it was 97.7%; in the test on UO-31 renal, 90.7%; in the test with ACHN renal, 105%; in the test with CAKI-1 renal, 90.7%; with A498 renal it was 66.3%. For the same compound, the growth was 96.1% with CCRF-CEM leukemia; 102% with MOLT-4 leukemia; 93.3% in the test on SR leukemia; 104% with RPMI-8226 leukemia; 101% in the test with OVCAR-8 ovarian; 98.9% in the test with OVCAR-5 ovarian. Further, the growth in the test on OVCAR-4 ovarian was 103%; in the test on SK-OV-3 ovarian, 117%; in the test with IGROV1 ovarian, 107%; in the test on OVCAR-3 ovarian it was 106%; in the test with HS 578T breast, 99.6%; in the test on NCI/ADR-RES ovarian, 103%. For the same compound, the growth in the test with T-47D breast is 88.3%.
For the compound `CCOC(=O)c1c(Nc2ccccc2)nn2c(N)c(C#N)c(-c3ccc(Cl)cc3)nc12`, the growth in the test with EKVX NSCLC was 68.9%; with SN12C renal it was 53.1%; in the test with UO-31 renal it was 93.8%; in the test on ACHN renal it was 42.1%; in the test with CAKI-1 renal, 31.5%; with A498 renal, 63.3%. The growth in the test with CCRF-CEM leukemia is 83%; in the test with MOLT-4 leukemia it was 87.5%; in the test on SR leukemia, 86.9%; in the test on RPMI-8226 leukemia, 86.1%; with OVCAR-8 ovarian, 42.5%; with OVCAR-5 ovarian it was 78.5%. The growth is 44.1% in the test with OVCAR-4 ovarian; 59.4% in the test with SK-OV-3 ovarian; 70.5% in the test on IGROV1 ovarian; 81.8% in the test with OVCAR-3 ovarian; 33.8% with HS 578T breast; 71% with NCI/ADR-RES ovarian. Further, the growth in the test on T-47D breast is 68.5%.
